# Several values for one entry are separate records, joined by “and”; a condition that tells them apart may be missing. Equal entries are not always repeated. In all, about 360,000 compounds went through this assay and about 340 (0.094%) were called active. No stated cut-off is given here; in the data, active means inhibition above about 40%; inconclusive means no clear call, values can overlap the other calls; inactive means below that. Many of the other results were omitted from the sample, so actives are more common in it than they were. Some structures have more than one record in an assay (separate samples or runs), and their calls can disagree.
# Test system: 7,8-diaminopelargonic acid synthase BioA (Mycobacterium tuberculosis)
# Assay: M. tuberculosis BioA enzyme inhibitors, primary screen, biochemical, plate reader, single point, HTS (AID 602481)
# Settings: purified M. tuberculosis BioA enzyme, at 9.99 µM, stronger effect = higher value
row,SMILES,inhibition
1,CC(=O)N[C@@H]1C=C[C@H](CC(=O)NCC2CCCCC2)O[C@H]1CO,-0.006% (inactive)
2,COc1ccc2c3c(c(=O)oc2c1OCC(=O)C(C)(C)C)CCCC3,0.336% (inactive)
3,CS(=O)(=O)N1[C@H](C(=O)NCc2ccncc2)[C@@H](CO)[C@@H]2Cn3c(ccc(C4=CCCCC4)c3=O)[C@@H]21,49% (active)
4,CC(C)CC#Cc1ccc2c(c1)O[C@H](CN(C)C(=O)Cc1cccnc1)[C@H](C)CN([C@@H](C)CO)S2(=O)=O,5.43% (inactive)
5,CCN1[C@@H]2c3ccc(C4=CCCC4)c(=O)n3C[C@@H]2[C@@H](CO)[C@@H]1C(=O)NCc1ccccn1,-3.69% (inactive)
6,CC(C)NC(=O)N(C)C[C@@H]1Oc2ccc(NC(=O)C3CC3)cc2C(=O)N([C@@H](C)CO)C[C@H]1C,-0.507% (inactive)
7,CCC(CO)Oc1cc(NC(=O)c2cccc(F)c2)c2ncn(C(C)C)c2c1 (stereo not drawn),20.8% (inactive) and 67.8% (active)
8,C[C@@H](O)C#Cc1ccc2c(c1)O[C@@H](CN(C)Cc1cccnc1)[C@@H](C)CN([C@@H](C)CO)S2(=O)=O,5.8% (inactive)
9,CN(C)c1ccc2c(c1)[C@H]1C[C@H](CC(=O)NCc3ccc(Cl)cc3)O[C@H](CO)[C@H]1O2,0.352% (inactive)
10,CC1CC(C)CN(C(=O)CSc2nnc(CSc3ncccn3)n2C)C1 (stereo not drawn),0.828% (inactive)
11,O=C(NCCN1CCCC1)[C@@H]1N[C@@H]2c3ccc(-c4ccccc4)c(=O)n3C[C@@H]2[C@H]1CO,-0.384% (inactive)
12,S=C1NC(c2ccccc2)=NCN1c1ccc(Br)cc1,0.0265% (inactive)
13,C[C@H](CO)N1C[C@H](C)[C@H](CN(C)S(=O)(=O)c2ccc(C#N)cc2)Oc2ncc(-c3cccc(F)c3)cc2C1=O,4.36% (inactive)
14,CN1C(=O)c2cc(NC(=O)c3ccc(F)c(F)c3)ccc2OC[C@H]2O[C@@H](CC(=O)N3CCCCC3)CC[C@H]21,4.19% (inactive)
15,O=C(CSc1ncn[nH]1)Nc1ccnc2ccccc12,1.08% (inactive)
16,O=C(C[C@@H]1C[C@H]2c3cc(NC(=O)CC4CC4)ccc3O[C@H]2[C@@H](CO)O1)NCc1ccc2c(c1)OCO2,-1.7% (inactive)
17,COc1ccc(S(=O)(=O)N(C)C[C@@H]2OCCCC[C@H](C)Oc3ccc(NC(=O)Nc4ccccc4)cc3C(=O)N([C@H](C)CO)C[C@H]2C)cc1,-0.37% (inactive)
18,CN(C)C(=O)C[C@H]1C=C[C@@H](NC(=O)c2ccc(F)cc2)[C@@H](CO)O1,-0.406% (inactive)
19,CN(C)C(=O)c1cccc(-c2ccc3c(c2)[C@H]2[C@H](CCN2C(=O)c2cccnc2)[C@H](CO)N3)c1,19.8% (inactive)
20,C[C@H]1CN([C@@H](C)CO)C(=O)CCCn2nncc2CO[C@H]1CN(C)Cc1cccc(C(=O)O)c1,-5.89% (inactive)
21,COc1ccc(NC(=O)Nc2ccc3c(c2)[C@H]2C[C@H](CC(=O)NC4CCCCC4)O[C@H](CO)[C@H]2O3)cc1,0.43% (inactive)

row,SMILES,inhibition
1,CCC(=O)Nc1ccc2c(c1)OC[C@@H](C)N(Cc1ccccn1)C[C@H](C)[C@@H](OC)CN(C)C2=O,0.9% (inactive)
2,O=S(=O)(N[C@@H]1CC[C@H](CCn2cc(-c3ccccc3F)nn2)O[C@H]1CO)c1ccc(F)cc1,1.57% (inactive)
3,CCCNC(=O)N(C)C[C@H]1Oc2ncc(C#C[C@@H](C)O)cc2C(=O)N([C@@H](C)CO)C[C@@H]1C,-0.359% (inactive)
4,COc1ccc(S(=O)(=O)N2C[C@@H](O)COC[C@H]3O[C@@H](CC(=O)NCCN4CCCCC4)CC[C@@H]32)cc1,-1.77% (inactive)
5,CCC(=O)N1C[C@@H](C)[C@@H](OC)CN(C)C(=O)c2ccc(NC(=O)C3CCCCC3)cc2OC[C@H]1C,-0.504% (inactive)
6,CC(=O)Nc1ccccc1-c1cn(CC(=O)N2CCOCC2)nn1,-2.47% (inactive)
7,COc1ccccc1-c1n[nH]nc1C1=CC(=O)CC(C)(C)C1,-1.72% (inactive)
8,Cc1c(OC(C)C(=O)NCC2CCC(C(=O)O)CC2)ccc2c1oc(=O)c1ccccc12 (stereo not drawn),43.7% (active)
9,COc1cc(OC)cc(-c2nc3nc(C)c(CCC(=O)NCc4ccco4)c(C)n3n2)c1,-1.9% (inactive)
10,Cc1ccc(Cn2c(C)c3cnn(CC(=O)NCCN4CCOCC4)c(=O)c3c2C)cc1,11.4% (inactive)
11,CCC(=O)Nc1ccc2c(c1)C(=O)N(C)C[C@H](OC)[C@H](C)CN(C(=O)C1CCC1)[C@@H](C)CO2,1.3% (inactive)
12,CCCNC(=O)Nc1ccc2c(c1)C(=O)N(C)C[C@@H](OC)[C@@H](C)CN(C)[C@@H](C)CO2,-0.7% (inactive)
13,CN(C)CC(=O)N1[C@H](C(=O)NC2CCC2)[C@@H](CO)[C@@H]2Cn3c(ccc(-c4ccc(F)cc4)c3=O)[C@@H]21,-3.07% (inactive)
14,CC(=O)N1[C@H](CO)[C@H]2c3ccccc3N(C(=O)c3ccc(F)cc3)C[C@H]21,-3.14% (inactive)
15,O=C(C[C@@H]1CC[C@@H]2[C@H](COC[C@H](O)CN2S(=O)(=O)c2ccc(Oc3ccccc3)cc2)O1)NCCN1CCCCC1,9.19% (inactive)
16,C[C@]12CCC(=O)C=C1C=CC1C2CC[C@@]2(C)C1CC[C@@]21CCC(=O)O1 (stereo partly drawn),19.6% (inactive)
17,CC(C)NC(=O)N1[C@@H]2CN(C(=O)C3CCCCC3)c3ccccc3[C@@H]2[C@@H]1CO,-4.4% (inactive)
18,O=C(c1ccccc1)N1CC[C@H]2[C@H](CO)Nc3ccc(-c4ccc(F)cc4)cc3[C@H]21,-4.36% (inactive)
19,C[C@H](CO)N1C[C@H](C)[C@@H](CN(C)Cc2ccccc2)Oc2ccc(NC(=O)CCCN(C)C)cc2C1=O,-2.64% (inactive)
20,C[C@H]1CN([C@@H](C)CO)C(=O)c2cc(C3=CCCC3)cnc2O[C@@H]1CN(C)Cc1cccnc1,4.42% (inactive)
21,CC(C)n1cnc2c(NCc3ccccc3)cc(OCC3CCN(C)CC3)cc21,5.28% (inactive)

row,SMILES,inhibition
1,O=C(Cc1ccccc1)N1C[C@H]2[C@@H](c3ccccc31)[C@H](CO)N2C(=O)C1CCOCC1,-4.05% (inactive)
2,COCCNC(=O)C[C@H]1C=C[C@@H](NS(=O)(=O)c2ccc(C)cc2)[C@@H](CO)O1,-2.72% (inactive)
3,COc1ccc(NC(=O)N(C)C[C@H]2OCCCC[C@@H](C)Oc3ccc(NC(=O)Nc4ccc5c(c4)OCO5)cc3C(=O)N([C@H](C)CO)C[C@@H]2C)cc1,-1.28% (inactive)
4,O=C(C[C@H]1C[C@@H]2c3cc(NC(=O)CC4CC4)ccc3O[C@@H]2[C@@H](CO)O1)NCc1cc(F)ccc1F,-0.019% (inactive)
5,CCOC(=O)N1CCN(Cc2nc3c(c(=O)n(C)c(=O)n3C)n2Cc2ccccc2)CC1,4.21% (inactive)
6,COCC#Cc1cnc2c(c1)C(=O)N([C@H](C)CO)C[C@H](C)[C@H](CN(C)Cc1ccc(-c3ccccc3)cc1)O2,-2.84% (inactive)
7,CCCC(=O)Nc1ccc2c(c1)OC[C@@H](C)N(Cc1ccccc1F)C[C@@H](C)[C@H](OC)CN(C)C2=O,-3.54% (inactive)
8,CC(C)NC(=O)Nc1cccc2c1O[C@@H](CN(C)Cc1ccc(C(=O)O)cc1)[C@@H](C)CN([C@H](C)CO)C2=O,-3.95% (inactive)
9,CC(=O)c1ccc(N2CCN(CC(O)c3ccccc3)CC2)cc1 (stereo not drawn),20.2% (inactive)
10,CCN1CCN(c2nc3c(c(=O)[nH]2)CCC3)CC1,-4.22% (inactive)
11,CO[C@H]1CN(C)C(=O)c2ccc(NC(C)=O)cc2OC[C@@H](C)NC[C@H]1C,-1.23% (inactive)
12,COCC(=O)N1[C@H](CO)[C@@H](c2ccccc2)[C@H]1CN(C)C(=O)c1ccncc1,-4.1% (inactive)
13,Cc1noc(C)c1NC(=O)Nc1cccc2c1O[C@H](CN(C)S(C)(=O)=O)[C@H](C)CN([C@H](C)CO)C2=O,3.42% (inactive)
14,CO[C@@H]1CN(C)C(=O)c2ccc(NS(=O)(=O)c3ccc(C)cc3)cc2OC[C@@H](C)N(Cc2nccs2)C[C@H]1C,-0.694% (inactive)
15,CCC(=O)N1[C@H](C(=O)NCc2ccc(F)cc2)[C@@H](CO)[C@@H]2Cn3c(ccc(C4=CCCCC4)c3=O)[C@@H]21,-2.21% (inactive)
16,CN1C(=O)c2cc(NC(=O)Nc3ccccc3F)ccc2OC[C@H]2O[C@@H](CC(=O)Nc3cccc(Cl)c3)CC[C@@H]21,4.99% (inactive)
17,CN1[C@@H]2CN(C(=O)C3CCCCC3)c3ccccc3[C@@H]2[C@@H]1CO,5.87% (inactive)
18,Cc1cc(C(=O)Nc2cccc3c2O[C@@H](CN(C)Cc2ccc4c(c2)OCO4)[C@@H](C)CN([C@@H](C)CO)C3=O)n(C)n1,-2.65% (inactive)
19,CCC(=O)N1[C@H](CO)[C@@H]2c3ccccc3N(S(=O)(=O)c3ccccc3C)C[C@@H]21,-6.45% (inactive)
20,Cc1nc2nc(SCC(=O)NCc3ccco3)nn2c(C)c1Cc1ccccc1,45.5% (active)
21,Cc1ccccc1S(=O)(=O)N1[C@H](C#N)[C@H](c2ccccc2)[C@@H]1CO,-0.99% (inactive)

# Source: PubChem BioAssay AID602481 (Broad Institute, 2012)
